The results in this text go back to publication PMC7862700, “An all-to-all approach to the identification of sequence-specific readers for epigenetic DNA modifications on cytosine”.

What all share (test): DAPPL (digital affinity profiling via proximity ligation, sequencing); 10 mM Tris-HCl pH 7.5, 50 mM NaCl, 1 mM DTT, 4% glycerol, room temperature, 30 min; GST-TFs on glutathione beads, 16-mer random dsDNA library, 0.1% formaldehyde crosslink after washing; high values mean tight binding
Common to all, as to settings: protein: recombinant; tags: N-terminal GST; dsDNA, one strand shown

One assay addresses T1, GABPA (Homo sapiens, UniProt Q06546 1-454).
T1 sequence: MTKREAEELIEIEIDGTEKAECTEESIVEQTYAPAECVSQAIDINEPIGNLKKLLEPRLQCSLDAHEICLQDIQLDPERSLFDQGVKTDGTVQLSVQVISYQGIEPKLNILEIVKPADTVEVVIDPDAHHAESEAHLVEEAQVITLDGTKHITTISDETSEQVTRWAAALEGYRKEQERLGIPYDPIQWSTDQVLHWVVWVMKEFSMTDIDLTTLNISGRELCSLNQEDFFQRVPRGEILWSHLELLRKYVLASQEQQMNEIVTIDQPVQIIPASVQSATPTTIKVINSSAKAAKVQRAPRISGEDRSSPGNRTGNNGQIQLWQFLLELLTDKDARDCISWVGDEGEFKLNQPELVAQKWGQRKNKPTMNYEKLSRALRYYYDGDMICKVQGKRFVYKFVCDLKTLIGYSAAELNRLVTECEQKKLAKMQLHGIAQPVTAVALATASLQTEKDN
In short, it runs like this: (§1)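 A tag-only sample was pooled with DNA-barcoded human transcription factors that had been expressed in yeast as GST fusions and captured on glutathione beads. The pools were incubated for 30 min at room temperature with 200 nmole of a random double-stranded 16-mer DNA library in Tris/NaCl/DTT/glycerol buffer, then washed, crosslinked with 0.1% formaldehyde, proximity-ligated (BsaI/T4 ligase, 1 h, 37 °C), PCR-amplified and sequenced on an Illumina NextSeq500. Binding signal is each hexamer's read frequency for a factor divided by its frequency for the tag-only sample.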

Another assay addresses T2, EHF (Homo sapiens, UniProt Q9NZC4 1-300).
T2 sequence: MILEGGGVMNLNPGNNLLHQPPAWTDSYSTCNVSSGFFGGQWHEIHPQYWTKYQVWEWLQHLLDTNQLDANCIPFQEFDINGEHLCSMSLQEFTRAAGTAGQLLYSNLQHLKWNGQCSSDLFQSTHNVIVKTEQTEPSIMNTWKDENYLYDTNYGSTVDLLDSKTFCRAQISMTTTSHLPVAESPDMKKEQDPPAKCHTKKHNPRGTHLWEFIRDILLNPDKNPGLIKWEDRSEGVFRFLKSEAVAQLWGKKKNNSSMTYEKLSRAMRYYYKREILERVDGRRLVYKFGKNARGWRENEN
A digest of the protocol: as §1

A further assay deals with T3, ELK3 (Homo sapiens, UniProt P41970 1-407).
T3 sequence: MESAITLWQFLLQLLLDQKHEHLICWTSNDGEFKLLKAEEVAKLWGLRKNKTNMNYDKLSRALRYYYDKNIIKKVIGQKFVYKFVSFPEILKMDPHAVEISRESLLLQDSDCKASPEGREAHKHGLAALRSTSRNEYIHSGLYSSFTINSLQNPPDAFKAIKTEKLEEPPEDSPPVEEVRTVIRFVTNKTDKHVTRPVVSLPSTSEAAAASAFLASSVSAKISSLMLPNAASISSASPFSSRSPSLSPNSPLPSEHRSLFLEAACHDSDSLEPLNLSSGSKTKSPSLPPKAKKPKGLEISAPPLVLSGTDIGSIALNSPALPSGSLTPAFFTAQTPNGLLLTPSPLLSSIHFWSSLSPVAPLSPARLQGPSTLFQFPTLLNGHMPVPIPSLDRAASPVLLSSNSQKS
A digest of the protocol:
as §1

The next assay concerns the target ETV5 (Homo sapiens, UniProt P41161 1-510). A digest of the protocol: as §1
For the next assay, the target named is T4, ELF3 (Homo sapiens, UniProt P78545 1-371).
T4 sequence: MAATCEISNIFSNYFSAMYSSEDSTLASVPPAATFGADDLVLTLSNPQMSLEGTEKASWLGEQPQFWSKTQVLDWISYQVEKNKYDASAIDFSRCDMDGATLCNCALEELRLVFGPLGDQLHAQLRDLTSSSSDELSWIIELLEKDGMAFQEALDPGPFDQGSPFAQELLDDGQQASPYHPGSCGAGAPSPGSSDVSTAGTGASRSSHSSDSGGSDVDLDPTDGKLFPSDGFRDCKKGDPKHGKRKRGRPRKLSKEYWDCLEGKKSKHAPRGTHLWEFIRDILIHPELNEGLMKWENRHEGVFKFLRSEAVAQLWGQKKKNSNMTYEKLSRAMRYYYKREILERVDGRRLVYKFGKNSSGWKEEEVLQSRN
A digest of the protocol: as §1

Another assay concerns the target ETV1 (Homo sapiens, UniProt P50549 1-477). In short, it runs like this: as §1
Another assay concerns the target T5, ERF (Homo sapiens, UniProt P50548 1-548).
T5 sequence: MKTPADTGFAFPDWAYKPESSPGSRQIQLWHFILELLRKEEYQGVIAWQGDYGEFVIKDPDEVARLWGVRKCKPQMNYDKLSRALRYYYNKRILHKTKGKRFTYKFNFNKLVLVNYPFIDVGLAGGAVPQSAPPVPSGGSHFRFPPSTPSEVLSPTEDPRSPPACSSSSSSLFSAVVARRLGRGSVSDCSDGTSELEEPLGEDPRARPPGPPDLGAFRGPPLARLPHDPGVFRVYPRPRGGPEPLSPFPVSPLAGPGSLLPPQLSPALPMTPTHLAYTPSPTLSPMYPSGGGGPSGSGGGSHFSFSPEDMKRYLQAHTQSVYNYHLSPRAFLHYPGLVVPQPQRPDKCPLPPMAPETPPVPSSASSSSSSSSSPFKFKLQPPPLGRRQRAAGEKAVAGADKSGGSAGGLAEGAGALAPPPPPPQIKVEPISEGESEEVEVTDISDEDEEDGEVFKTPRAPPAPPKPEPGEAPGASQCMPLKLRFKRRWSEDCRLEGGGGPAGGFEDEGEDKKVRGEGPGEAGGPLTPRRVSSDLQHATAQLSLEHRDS
A digest of the protocol: as §1

In a further assay the target is T6, ETS2 (Homo sapiens, UniProt P15036 1-469).
T6 sequence: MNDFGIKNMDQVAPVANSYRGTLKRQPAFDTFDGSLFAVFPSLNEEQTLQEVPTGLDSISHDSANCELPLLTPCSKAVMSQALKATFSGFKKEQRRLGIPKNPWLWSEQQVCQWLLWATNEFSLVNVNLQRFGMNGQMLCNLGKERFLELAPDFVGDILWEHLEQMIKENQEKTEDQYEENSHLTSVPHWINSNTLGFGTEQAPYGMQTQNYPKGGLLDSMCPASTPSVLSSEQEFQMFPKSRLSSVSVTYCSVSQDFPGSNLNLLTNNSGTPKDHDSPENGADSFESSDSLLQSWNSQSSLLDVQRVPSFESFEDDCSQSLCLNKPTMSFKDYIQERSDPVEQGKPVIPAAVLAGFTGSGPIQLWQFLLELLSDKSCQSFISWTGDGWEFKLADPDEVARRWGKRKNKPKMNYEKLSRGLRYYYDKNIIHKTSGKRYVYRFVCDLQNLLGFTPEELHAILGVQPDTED
In short, it runs like this:
as §1

The target in another assay is T7, ETV3 (Homo sapiens, UniProt P41162-2 1-143).
T7 sequence: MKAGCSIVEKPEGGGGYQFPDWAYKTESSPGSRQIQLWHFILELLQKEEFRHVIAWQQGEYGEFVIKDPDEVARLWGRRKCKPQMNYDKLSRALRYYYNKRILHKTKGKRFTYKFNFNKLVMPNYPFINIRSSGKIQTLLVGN
In short, it runs like this: as §1

In a further assay the target is ETV6 (Homo sapiens, UniProt P41212 1-452). A digest of the protocol: as §1
ETV6, sequence (P41212 whole entry): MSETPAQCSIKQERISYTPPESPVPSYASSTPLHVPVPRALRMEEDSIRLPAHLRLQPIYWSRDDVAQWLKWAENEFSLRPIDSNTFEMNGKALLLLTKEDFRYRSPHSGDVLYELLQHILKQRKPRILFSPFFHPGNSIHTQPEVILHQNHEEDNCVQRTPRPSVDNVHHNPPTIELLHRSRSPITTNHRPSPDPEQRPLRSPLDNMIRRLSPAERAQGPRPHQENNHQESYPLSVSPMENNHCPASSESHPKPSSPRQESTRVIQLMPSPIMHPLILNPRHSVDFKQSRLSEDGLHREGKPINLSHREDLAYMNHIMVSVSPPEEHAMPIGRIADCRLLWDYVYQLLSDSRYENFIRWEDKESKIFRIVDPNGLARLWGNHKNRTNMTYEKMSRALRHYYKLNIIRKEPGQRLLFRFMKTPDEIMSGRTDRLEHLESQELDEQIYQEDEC
In the next assay the target is T8, ETV7 (Homo sapiens, UniProt Q9Y603 1-341).
T8 sequence: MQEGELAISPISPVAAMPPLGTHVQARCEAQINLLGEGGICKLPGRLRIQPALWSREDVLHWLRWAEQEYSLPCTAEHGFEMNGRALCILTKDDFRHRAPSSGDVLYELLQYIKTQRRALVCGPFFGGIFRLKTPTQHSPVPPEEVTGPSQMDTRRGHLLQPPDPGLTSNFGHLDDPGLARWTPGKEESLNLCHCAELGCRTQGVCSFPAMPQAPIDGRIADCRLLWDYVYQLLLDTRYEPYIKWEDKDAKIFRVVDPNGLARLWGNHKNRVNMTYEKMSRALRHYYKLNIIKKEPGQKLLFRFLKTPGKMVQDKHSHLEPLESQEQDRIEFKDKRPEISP
A digest of the protocol: as §1

ETV5, sequence (P41161 whole entry): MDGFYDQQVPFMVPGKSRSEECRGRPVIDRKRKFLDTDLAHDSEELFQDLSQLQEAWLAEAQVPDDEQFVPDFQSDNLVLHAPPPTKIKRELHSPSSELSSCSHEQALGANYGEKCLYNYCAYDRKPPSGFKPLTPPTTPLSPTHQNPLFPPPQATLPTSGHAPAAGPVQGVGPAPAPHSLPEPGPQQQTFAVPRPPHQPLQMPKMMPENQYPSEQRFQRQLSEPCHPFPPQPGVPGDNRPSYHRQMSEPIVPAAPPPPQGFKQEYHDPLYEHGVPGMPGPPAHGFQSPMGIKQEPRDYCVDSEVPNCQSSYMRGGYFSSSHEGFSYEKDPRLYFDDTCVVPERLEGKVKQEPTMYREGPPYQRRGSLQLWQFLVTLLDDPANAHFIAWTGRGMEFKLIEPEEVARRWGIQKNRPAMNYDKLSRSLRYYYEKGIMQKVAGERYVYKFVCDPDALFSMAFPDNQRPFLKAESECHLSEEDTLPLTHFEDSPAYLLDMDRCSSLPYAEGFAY
ETV1, sequence (P50549 whole entry): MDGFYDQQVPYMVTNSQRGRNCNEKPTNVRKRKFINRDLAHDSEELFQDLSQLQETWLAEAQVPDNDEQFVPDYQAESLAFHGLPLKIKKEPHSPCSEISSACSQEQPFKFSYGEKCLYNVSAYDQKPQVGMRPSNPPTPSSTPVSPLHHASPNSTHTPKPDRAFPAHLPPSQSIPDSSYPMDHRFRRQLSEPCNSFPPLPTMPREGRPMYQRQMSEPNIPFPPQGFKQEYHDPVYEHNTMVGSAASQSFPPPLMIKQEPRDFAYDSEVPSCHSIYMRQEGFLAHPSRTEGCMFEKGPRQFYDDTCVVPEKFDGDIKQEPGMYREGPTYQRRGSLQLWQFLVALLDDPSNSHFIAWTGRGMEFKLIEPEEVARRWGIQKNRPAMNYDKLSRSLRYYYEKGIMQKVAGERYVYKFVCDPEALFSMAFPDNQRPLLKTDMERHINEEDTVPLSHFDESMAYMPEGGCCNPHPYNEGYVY

AGTAAA: the binding signal in the assay with GABPA was 1.02 fold enrichment (6-mer frequency, TF over GST control); in the assay with EHF it was 1.03 fold enrichment (6-mer frequency, TF over GST control); with ELK3, 1.06 fold enrichment (6-mer frequency, TF over GST control); with ETV5, 1.05 fold enrichment (6-mer frequency, TF over GST control); with ELF3 it was 1.08 fold enrichment (6-mer frequency, TF over GST control); with ETV1 it was 1.04 fold enrichment (6-mer frequency, TF over GST control). The binding signal in the assay with ERF is 1.01 fold enrichment (6-mer frequency, TF over GST control); with ETS2 it was 1.02 fold enrichment (6-mer frequency, TF over GST control); in the assay with ETV3 it was 1.03 fold enrichment (6-mer frequency, TF over GST control); with ETV6 it was 1.11 fold enrichment (6-mer frequency, TF over GST control).
For GCGAAA, the binding signal is 1.01 fold enrichment (6-mer frequency, TF over GST control) with ETV5 and 1.04 fold enrichment (6-mer frequency, TF over GST control) with ETV7.
